# Values joined by “and” are separate entries in the source; they are usually repeats but may differ in a detail not shown here. Equal values may be shown once. About 2,000 (36%) of roughly 5,500 compounds were called active. About 18% were inconclusive and are not listed. This is one part of the list. A number with no mark means an inactive call. Cut-off read from the data, not from the text of the source: active = normalized growth mostly below about 0.91 (no sharp cut-off); inconclusive = no clear call, values can overlap the other calls; inactive = mostly above about 0.92.
# Assay: chemical genetic growth profiling, strain panel (AID 1159580);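 note: tested at 20 µM; growth read once vehicle control cultures reached saturation at 30 °C; 1 = growth at the plate median or of vehicle wells; lower values mean less growth of the strain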
# Conditions: S. cerevisiae deletion strains, growth OD
smiles,measurement,setting,value
CC[N+](CC)(CC)CCOc1cccc(OCC[N+](CC)(CC)CC)c1OCC[N+](CC)(CC)CC,normalized growth,"locus YAL013W, strain DEP1, hits give low values",1.01
same,normalized growth,"locus YAL021C, strain ccr4, hits give low values",1.02
same,normalized growth,"locus YAL026C, strain drs2, hits give low values",1.01
same,normalized growth,"locus YAL030W, strain snc1, hits give low values",1.02
same,normalized growth,"locus YAL040C, strain CLN3, hits give low values",1.01
same,normalized growth,"locus YBL061C, strain skt5, hits give low values",1.02
same,normalized growth,"locus YBR009C, strain hhf1, hits give low values",1
same,normalized growth,"locus YBR021W, strain FUR4, hits give low values",1.01
same,normalized growth,"locus YBR023C, strain chs3, hits give low values",1.02
same,normalized growth,"locus YBR171W, strain sec66, hits give low values",1.02
same,normalized growth,"locus YBR229C, strain ROT2, hits give low values",1.01
same,normalized growth,"locus YBR231C, strain swc5, hits give low values",0.958
same,normalized growth,"locus YBR279W, strain paf1, hits give low values",1.03
same,normalized growth,"locus YCL011C, strain gbp2, hits give low values",1.02
same,normalized growth,"locus YCL016C, strain dcc1, hits give low values",1.02
same,normalized growth,"locus YCL029C, strain bik1, hits give low values",1
same,normalized growth,"locus YCL061C, strain MRC1 (second series), hits give low values",0.999
same,normalized growth,"locus YCL061C, strain MRC1, hits give low values",1.01
same,normalized growth,"locus YCL069W, strain vba3, hits give low values",1.01
same,normalized growth,"locus YCR088W, strain abp1, hits give low values",1.02
same,normalized growth,"locus YDL005C, strain med2, hits give low values",1.03
same,normalized growth,"locus YDL035C, strain GPR1, hits give low values",1
same,normalized growth,"locus YDL040C, strain nat1, hits give low values",1.01
same,normalized growth,"locus YDL074C, strain BRE1, hits give low values",1.02
same,normalized growth,"locus YDL101C, strain DUN1, hits give low values",1.01
same,normalized growth,"locus YDL134C, strain PPH21, hits give low values",1
same,normalized growth,"locus YDL185W, strain tfp1, hits give low values",1.02
same,normalized growth,"locus YDL192W, strain arf1, hits give low values",1.01
same,normalized growth,"locus YDR001C, strain nth1, hits give low values",1.01
same,normalized growth,"locus YDR069C, strain doa4, hits give low values",0.999
same,normalized growth,"locus YDR101C, strain arx1, hits give low values",0.996
same,normalized growth,"locus YDR137W, strain rgp1, hits give low values",1.05
same,normalized growth,"locus YDR150W, strain NUM1, hits give low values",0.995
same,normalized growth,"locus YDR159W, strain sac3, hits give low values",0.965
same,normalized growth,"locus YDR162C, strain NBP2, hits give low values",1.01
same,normalized growth,"locus YDR195W, strain ref2",0.983
same,normalized growth,"locus YDR297W, strain sur2, hits give low values",1.01
same,normalized growth,"locus YDR318W, strain mcm21, hits give low values",1.01
same,normalized growth,"locus YDR334W, strain swr1, hits give low values",1.01
same,normalized growth,"locus YDR335W, strain msn5, hits give low values",1.01
same,normalized growth,"locus YDR363W, strain ESC2, hits give low values",1.02
same,normalized growth,"locus YDR388W, hits give low values",1.01
same,normalized growth,"locus YDR392W, strain spt3, hits give low values",0.673 (active)
same,normalized growth,"locus YDR502C, strain sam2, hits give low values",1
same,normalized growth,"locus YEL003W, strain gim4, hits give low values",1.01
same,normalized growth,"locus YEL037C, strain rad23, hits give low values",1.01
same,normalized growth,"locus YEL061C, strain CIN8 (second series), hits give low values",1.01
same,normalized growth,"locus YEL061C, strain CIN8, hits give low values",1.01
same,normalized growth,"locus YER002W, strain NOP16, hits give low values",0.986
same,normalized growth,"locus YER015W, strain faa2, hits give low values",0.994
same,normalized growth,"locus YER016W, strain bim1, hits give low values",0.984
same,normalized growth,"locus YER110C, hits give low values",1.01
same,normalized growth,"locus YER111C, strain swi4, hits give low values",1.02
same,normalized growth,"locus YER155C, strain BEM2 (second series), hits give low values",0.914
same,normalized growth,"locus YER155C, strain BEM2, hits give low values",1.02
same,normalized growth,"locus YER167W, strain BCK2, hits give low values",1.01
same,normalized growth,"locus YFR010W, strain ubp6, hits give low values",1.01
same,normalized growth,"locus YGL078C, strain dbp3, hits give low values",1
same,normalized growth,"locus YGL086W, strain mad1, hits give low values",0.98
same,normalized growth,"locus YGL167C, strain pmr1, hits give low values",1.02
same,normalized growth,"locus YGL173C, strain kem1, hits give low values",1.01
same,normalized growth,"locus YGL227W, strain vid30, hits give low values",1.03
same,normalized growth,"locus YGL240W, strain doc1, hits give low values",0.994
same,normalized growth,"locus YGL248W, strain PDE1, hits give low values",1.01
same,normalized growth,"locus YGL253W, strain hxk2, hits give low values",1.01
same,normalized growth,"locus YGR135W, strain pre9, hits give low values",1.03
same,normalized growth,"locus YGR229C, strain SMI1, hits give low values",1.05
same,normalized growth,"locus YGR252W, strain gcn5, hits give low values",0.969
same,normalized growth,"locus YHR013C, strain ard1, hits give low values",1.02
same,normalized growth,"locus YHR027C, strain rpn1, hits give low values",1.01
same,normalized growth,"locus YHR030C, strain SLT2, hits give low values",1 and 1.01
same,normalized growth,"locus YHR079C, strain IRE1 (second series), hits give low values",1.02
same,normalized growth,"locus YHR079C, strain IRE1, hits give low values",1.03
same,normalized growth,"locus YHR094C, strain hxt1, hits give low values",1.01
same,normalized growth,"locus YHR129C, strain ARP1, hits give low values",1
same,normalized growth,"locus YHR142W, strain chs7, hits give low values",1.02
same,normalized growth,"locus YHR200W, strain rpn10, hits give low values",1.02
same,normalized growth,"locus YIL066C, strain RNR3, hits give low values",1.01
same,normalized growth,"locus YIL073C, strain SPO22, hits give low values",1.05
same,normalized growth,"locus YIL125W, strain kgd1, hits give low values",1.01
same,normalized growth,"locus YIR030C, strain dcg1, hits give low values",1.01
same,normalized growth,"locus YJL092W, strain hpr5, hits give low values",1.02
same,normalized growth,"locus YJL095W, strain BCK1 (second series), hits give low values",1.02
same,normalized growth,"locus YJL095W, strain BCK1, hits give low values",1.02 and 0.997
same,normalized growth,"locus YJL115W, strain asf1, hits give low values",1.02
same,normalized growth,"locus YJL129C, strain trk1, hits give low values",1.01
same,normalized growth,"locus YJL134W, strain LCB3, hits give low values",1.01
same,normalized growth,"locus YJL154C, strain vps35, hits give low values",1.01
same,normalized growth,"locus YJL164C, strain tpk1, hits give low values",1.03
same,normalized growth,"locus YJL166W, strain qcr8, hits give low values",1.03
same,normalized growth,"locus YJL168C, strain set2, hits give low values",1.01
same,normalized growth,"locus YJL187C, strain SWE1 (second series), hits give low values",1.01
same,normalized growth,"locus YJL187C, strain SWE1, hits give low values",1.02
same,normalized growth,"locus YJR043C, strain POL32, hits give low values",1.01
